Reference: PubChem BioAssay AID651864 (Broad Institute, 2012)
Measured potencies and affinities stand elsewhere. Unmarked numbers belong to inactive results. Activity calls are given as the source filed them. The rule behind the calls is not given here.

Assay: HeLa cell cytotoxicity, dose response, cytotoxicity control, 24 h, plate reader, powder samples, set 3 (AID 651864)
Settings: HeLa viability, CellTiter-Glo ATP luminescence; series mostly up to 80 µM; activity change, negative = cytotoxicity: at the top concentration

Compound | activity change, negative = cytotoxicity [%] | outcome
CCn1nnnc1NCc1cccc(OC)c1 | 12.2 | –
O=C(Cc1ccccc1OC(F)(F)F)NC1CCCC1 | 8.23 | –
O=C(NCc1ccc(-c2ccccc2)cc1)C1CCCC1 | 8.16 | –
O=C(Cc1cccc(F)c1)NC1CCCC1 | 6.37 | –
O=C(Cc1ccc(-c2ccccc2)cc1)NC1CCCC1 | – | inactive
CCn1nnnc1NCc1ccc(C(C)C)cc1 | 0.265 | –
CCn1nnnc1NCc1cccc(N2CCCC2)c1 | -7.97 | –
c1ccc(-n2nnnc2NCc2ccc(N3CCCC3)cc2)cc1 | 4.99 | –
Fc1ccc(Cn2nnnc2NCc2ccc(N3CCCC3)cc2)cc1 | 28.2 | –
CCCn1nnnc1NCc1ccc(C(C)C)cc1 | 1.72 | –
CS(=O)(=O)c1ccc(CC(=O)NC2CCCC2)cc1 | 9.49 | –
O=C(Cc1ccccc1F)NC1CCCC1 | 8.61 | –
CC1(NC(=O)Cc2ccc(-c3ccccc3)cc2)COC1 | 4.83 | –
CCn1nnnc1NCc1ccc(N2CCCC2)cc1 | 1.15 | –
c1ccc(Cn2nnnc2NCc2ccc(N3CCCC3)cc2)cc1 | 2.68 | –
O=C(Cc1ccc(-c2ccccc2)cc1)NC1CCC1 | 1.56 | –
Cn1nnnc1NCc1ccc(N2CCCC2)cc1 | 9.42 | –
O=C(Cc1ccccc1C(F)(F)F)NC1CCCC1 | 8.84 | –
CCCCn1nnnc1NCc1ccc(N2CCCC2)cc1 | -9.35 | –
CCn1nnc(NCc2ccc(C)cc2)n1 | 1.73 | –
CCn1nnnc1CCc1ccc(N2CCCC2)cc1 | -12.4 | –
CCn1nnnc1NCc1ccccc1N1CCCC1 | -2.38 | –
CCn1nnnc1NCc1ccc(N2CCCCC2)cc1 | -1.74 | –
CC(C)c1ccc(CNc2nnnn2C)cc1 | -2.22 | –
